The values below come from PubChem BioAssay (NCI).

Compounds without any hit were thinned out: in the full panel of roughly 83,000, 20% have a hit.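 Values shown are percent growth following 48 h exposure of cells in 96-well plates to a single concentration of compound; below 10 was considered active.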 Unmarked numbers belong to inactive results. The source made the active and inactive calls.

What all share (test): NCI-60 one-dose screen, 48 h (100 = growth as untreated, 0 = no growth, -100 = all killed)
Conditions in all cases: 10 µM unless noted

The test system of assay [1] is T-47D breast.
Assay [2] concerns BT-549 breast.
Assay [3] deals with MDA-MB-435 melanoma.
Assay [4] deals with SW-620 colon.
Assay [5] deals with MCF7 breast.
For assay [6], the system named is HCT-116 colon.
Assay [7] deals with HCC-2998 colon.
Assay [8] relates to KM12 colon.

For `COC(=O)CNC(=O)[C@]12CCC(C)(C)C[C@H]1C1=CC[C@@H]3[C@@]4(C)Cc5c([nH]c6ccccc56)C(C)(C)[C@@H]4CC[C@@]3(C)[C@]1(C)CC2`, the growth in assay [1] is 57.1%; in assay [2], 102%; in assay [3], 97.8%; in assay [4], 88.8%; in assay [5] it was 79.9%; in assay [6] it was 95%. The growth in assay [7] is 103%; in assay [8] it was 92.3%.
Regarding `CC(C)c1ccc(Nc2ccc3c(OCCCN4CCN(C)CC4)cccc3n2)cc1`, the growth is 68.9% in assay [1]; 79.6% in assay [2]; 22.6% in assay [3]; 4.69% (active) in assay [4]; 18.2% in assay [5]; 18.6% in assay [6]. For the same compound, the growth in assay [7] is 64.7%; in assay [8], 39.3%.
As to `CC[C@]12C=CCN3CC[C@@]4(c5cc(NC(=O)CCC(=O)O[C@H]6CC[C@H]7[C@@H]8CCC9=CC(=O)CC[C@@H]9[C@H]8CC[C@]67C)c(OC)cc5N(C)[C@H]4[C@@](O)(C(=O)OC)[C@@H]1OC(C)=O)[C@@H]32`, the growth in assay [1] is 53%; in assay [2], 77.6%; in assay [3], 20.7%; in assay [4], 86.9%; in assay [5], 80%; in assay [6], 62.5%. In addition, the growth is 91.9% in assay [7] and 73.1% in assay [8].
For `CCCCCCNC(=O)Oc1ccc(/C(=C(\C)c2ccccc2)c2ccc(OCCN3CCCCC3)cc2)cc1`, the growth in assay [1] was 30.1%; in assay [2], 64.2%; in assay [3], 68.2%; in assay [4], 34.1%; in assay [5], 12.7%; in assay [6], 33.9%. In addition, the values for the growth in assay [7] and in assay [8] were 76.6% and 49.2%, respectively.
On to `CCOC(=O)c1cc(C#N)n2ccc3ccccc3c12`, for which the growth is 104% in assay [1]; 113% in assay [2]; 99.1% in assay [3]; 97.9% in assay [4]; 95.7% in assay [5]; 108% in assay [6]. Further, the growth in assay [7] was 106%; in assay [8], 100%.
In the case of `O=C(CCN1CCCC1)Nc1ccc2c(NCCCCc3ccccc3)c3ccccc3nc2c1`, the growth was -27.2% (active) in assay [1]; 56.9% in assay [2]; -91.2% (active) in assay [3]; -60.5% (active) in assay [4]; -75.9% (active) in assay [5]; -70.8% (active) in assay [6]. Further, the figures for the growth in assay [7] and in assay [8] were -90.9% (active) and -79.1% (active), respectively.
Take `O=C1c2ccccc2C(=O)c2c([N+](=O)[O-])ccc(Cl)c21`: the growth in assay [1] is 46.7%; in assay [2], 88.5%; in assay [3] it was 106%; in assay [4] it was 28.9%; in assay [5], 71.7%; in assay [6], 63.6%. The results for the growth in assay [7] and in assay [8] were 104% and 79.1%, respectively.
For the compound `Nc1n[nH]c2cccc(C#Cc3cccc(C(=O)Nc4cccc(C(F)(F)F)c4)c3)c12`, the growth was 46.9% in assay [1]; 84.9% in assay [2]; 52.5% in assay [3]; 55.9% in assay [4]; 71.6% in assay [5]; 27.5% in assay [6]. The results for the growth in assay [7] and in assay [8] were 62% and 46.7%, respectively.
For `ClC1=C(Br)C(Br)(Br)C(=C(Br)Br)C1(Br)Br`, the growth in assay [1] is 73.6%; in assay [2], 113%; in assay [3] it was 107%; in assay [4], 54%; in assay [5], 76.8%; in assay [6] it was 79.9%. Moreover, the values for the growth in assay [7] and in assay [8] were 115% and 101%, respectively.
As to `CC(=O)Nc1ccc(-n2cnc3cc(-c4ccc(OCCN5CCCCC5)cc4)ccc32)cc1`, the growth in assay [1] was 107%; in assay [2], 99.4%; in assay [3] it was 102%; in assay [4] it was -29% (active); in assay [5] it was 70.6%; in assay [6] it was -51.2% (active). Besides, the growth was 119% in assay [7] and 29% in assay [8].
Consider `CCC(=O)Oc1ccc(/C(=C(\C)c2ccccc2)c2ccc(OCCN3CCCCC3)cc2)cc1`, for which the growth in assay [1] was 34.3%; in assay [2], 82.6%; in assay [3], 81.4%; in assay [4], 87.1%; in assay [5], 24.2%; in assay [6], 60.9%. Moreover, the growth in assay [7] was 65.2%; in assay [8] it was 65%.
With `COc1ccc(C(=O)C2C(C#N)C(C#N)C3C=Cc4ccccc4N32)cc1` (stereo not drawn), the growth in assay [1] was 42.5%; in assay [2], 63.9%; in assay [3], -47.8% (active); in assay [4], 26.5%; in assay [5] it was 9.25% (active); in assay [6] it was 15.9%. Besides, the figures for the growth in assay [7] and in assay [8] were 33.6% and 6.36% (active), respectively.
As to `Cc1ccc(-c2[nH][nH]c(=O)c2-c2nc3ccccc3s2)cc1`, the growth is 103% in assay [1]; 123% in assay [2]; 100% in assay [3]; 93.9% in assay [4]; 97.1% in assay [5]; 100% in assay [6]. The growth in assay [7] is 99.7%; in assay [8], 103%.
With `O=C1c2cccc3c(-c4ccc5c(c4)ncn5C4CCCCC4)ccc(c23)C(=O)N1c1nc2ccccc2s1`, the growth in assay [1] is 72.6%; in assay [2], 95.8%; in assay [3], 100%; in assay [4] it was 108%; in assay [5], 69%; in assay [6], 84.4%. Moreover, the growth in assay [7] is 93%; in assay [8] it was 83.8%.
Regarding `COc1ccccc1/C=C1\Oc2cc(OCCN3CCCC3)ccc2C1=O`, the growth was 90.1% in assay [1]; 84.2% in assay [2]; 94% in assay [3]; 74% in assay [4]; 68.1% in assay [5]; 47.1% in assay [6]. In addition, the growth in assay [7] is 75.8%; in assay [8], 88.8%.
Take `COc1cc2nc(-c3ccc(Cl)cc3)cc(OCCCN3CCCC3)c2cc1OC`: the growth in assay [1] is 32%; in assay [2], 37.3%; in assay [3], -7.23% (active); in assay [4], 30.4%; in assay [5], 48.1%; in assay [6] it was 23.4%. The growth in assay [7] is 72.4%; in assay [8] it was 41.4%.
Take `COc1ccc(-c2nc3sccn3c2/C=C/C(=O)c2ccc3c(c2)OCO3)cc1`: the growth is 83.9% in assay [1]; 81.8% in assay [2]; 57.6% in assay [3]; 56% in assay [4]; -7.62% (active) in assay [5]; 58.4% in assay [6]. Also, the growth is 95.5% in assay [7] and 54.2% in assay [8].
Regarding `COCc1cnccc1NC1CCCCCC1`, the growth in assay [1] is 98.7%; in assay [2], 119%; in assay [3], 104%; in assay [4] it was 99.3%; in assay [5] it was 97.2%; in assay [6] it was 100%. Further, the growth in assay [7] is 103%; in assay [8], 100%.
Turning to `CCc1c2c(nc3ccc(OCc4ccc(B(O)O)cc4)cc13)-c1cc3c(c(=O)n1C2)COC(=O)[C@]3(O)CC`, the growth in assay [1] was -1.27% (active); in assay [2], -3.67% (active); in assay [3], 6.63% (active); in assay [4], 13.8%; in assay [5] it was 1.65% (active); in assay [6], 4.57% (active). The growth is 19.2% in assay [7] and 1.86% (active) in assay [8].
On to `Cc1ccc(C(=O)/C(=C\c2ccc([N+](=O)[O-])cc2)S(=O)Cc2ccc(F)cc2)cc1` (stereo not drawn), for which the growth in assay [1] is -26.6% (active); in assay [2], -0.818% (active); in assay [3], 45.5%; in assay [4], -27.7% (active); in assay [5], 7.88% (active); in assay [6] it was -70.7% (active). Also, the values for the growth in assay [7] and in assay [8] were 22.8% and 19.4%, respectively.
On to `O=C1NN(C(=O)c2ccccc2)C(c2ccc(Cl)c(Cl)c2)=C/C1=C\c1ccc([N+](=O)[O-])cc1`, for which the growth in assay [1] was 76.7%; in assay [2] it was 52.4%; in assay [3], 86.5%; in assay [4] it was 42.9%; in assay [5], 83.6%; in assay [6], 90.7%. Moreover, the values for the growth in assay [7] and in assay [8] were 44.6% and 51.7%, respectively.
Turning to `N#CC1C(C#N)C(C(=O)c2ccc(Br)cc2)N2c3ccccc3C=CC12` (stereo not drawn), the growth in assay [1] was 49.3%; in assay [2], 93.2%; in assay [3], 16%; in assay [4] it was 66.4%; in assay [5] it was 13%; in assay [6], 68.5%. Moreover, the growth in assay [7] was 50.7%; in assay [8] it was 22.3%.
As to `CCN(c1ccccc1)S(=O)(=O)c1cc([N+](=O)[O-])ccc1Cl`, the growth was 26.6% in assay [1]; 49.4% in assay [2]; 62.3% in assay [3]; 46.3% in assay [4]; 52.6% in assay [5]; 24.6% in assay [6]. In addition, the values for the growth in assay [7] and in assay [8] were 110% and 54.1%, respectively.
`O=Cc1cc2ccccc2nc1Oc1ccc(C(F)(F)F)cc1`: the growth in assay [1] is 83.7%; in assay [2], 99.7%; in assay [3] it was 103%; in assay [4], 67%; in assay [5], 48.1%; in assay [6], 102%. Moreover, the growth is 108% in assay [7] and 92.4% in assay [8].
On to `CCN(Cc1ccccc1)c1ccc(C=O)cc1`, for which the growth is 78.6% in assay [1]; 95.1% in assay [2]; 107% in assay [3]; 97.9% in assay [4]; 96% in assay [5]; 91.3% in assay [6]. Further, the growth was 93.7% in assay [7] and 106% in assay [8].
For the compound `O=C(c1nnc(Nc2ccccc2Br)o1)c1c[nH]c2ccccc12`, the growth in assay [1] is 79.6%; in assay [2] it was 103%; in assay [3] it was 101%; in assay [4], 98.7%; in assay [5], 77.2%; in assay [6], 88.4%. The growth is 88.6% in assay [7] and 81.7% in assay [8].
As for `CCNC(=O)Oc1ccc(/C(=C(\C)c2ccccc2)c2ccc(OCCN(CC)CC)cc2)cc1`, the growth was 46.3% in assay [1]; 76.1% in assay [2]; 71% in assay [3]; 82.6% in assay [4]; 28.8% in assay [5]; 55.7% in assay [6]. In addition, the growth in assay [7] was 91.5%; in assay [8] it was 72.1%.
Consider `C=CCn1c(-c2ccc(-c3nc4ccc(C)cc4[nH]3)cc2)n[nH]c1=S`, for which the growth in assay [1] was 97.5%; in assay [2], 100%; in assay [3], 98.1%; in assay [4], 112%; in assay [5], 82.8%; in assay [6] it was 106%. For the same compound, the growth in assay [7] is 108%; in assay [8], 105%.
Consider `CCN1C(=O)/C(=C/C(=O)OC)S/C1=N\NC(=O)c1cc2ccc1/C=C\c1ccc(cc1)/C=C\2`, for which the growth in assay [1] is 94.2%; in assay [2] it was 92.3%; in assay [3] it was 99.3%; in assay [4] it was 8.79% (active); in assay [5], 43.7%; in assay [6], 49.5%. The values for the growth in assay [7] and in assay [8] were 105% and 85%, respectively.
As for `O=C1Nc2cc(Cl)ccc2/C1=C\c1c(-c2ccc(F)cc2)nc2ccccn12`, the growth was 24.2% in assay [1]; 21.6% in assay [2]; -55% (active) in assay [3]; 9.82% (active) in assay [4]; 2.1% (active) in assay [5]; -80.1% (active) in assay [6]. Moreover, the growth in assay [7] is 31.5%; in assay [8], -1.1% (active).
Consider `COc1cc2nc(-c3ccc(Cl)cc3)cc(OCCCN3CCC(O)CC3)c2cc1OC`, for which the growth in assay [1] is 44.3%; in assay [2], 34.9%; in assay [3], -10.7% (active); in assay [4] it was 51.2%; in assay [5], 48.9%; in assay [6], 17.9%. Moreover, the results for the growth in assay [7] and in assay [8] were 69.9% and 37.2%, respectively.
